Holding throughout (assay): NCI-60 one-dose screen, 48 h (100 = growth as untreated, 0 = no growth, -100 = all killed)
One assay concerns NCI-H322M lung. Conditions: 10 µM unless noted.
A further assay relates to HOP-62 NSCLC. The note with it: 10 µM unless noted.
For the next assay, the system named is NCI-H460 lung. Conditions: 10 µM unless noted.
Another assay relates to HOP-92 NSCLC. Conditions: 10 µM unless noted.
The test system of another assay is NCI-H522 lung. The note with it: 10 µM.
In another assay the test system is A549/ATCC NSCLC. Conditions: 10 µM unless noted.
The test system of another assay is 786-0 renal. The note with it: 10 µM unless noted.
For a further assay, the system named is NCI-H226 lung. Conditions: 10 µM.
Another assay has as its system COLO 205 colon. The note with it: 10 µM unless noted.

Molecules are shown by their SMILES. This is part of a sample that, as a whole, favours compounds with a hit. Of some 83,000 tested, about 20% had one in any assay.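 Compound tested at a single concentration for 48 hours in 96-well plates; a percent growth value below 10 was scored as active.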 Values without a mark were called inactive. Activity calls are given as the source filed them.

Consider `COc1cc2oc(-c3ccc(O)cc3)cc(=O)c2c(O)c1I`, for which the growth was 108% in the assay on NCI-H322M lung; 126% in the assay on HOP-62 NSCLC; 101% in the assay with NCI-H460 lung; 113% in the assay with HOP-92 NSCLC; 86.2% in the assay with NCI-H522 lung; 96.7% with A549/ATCC NSCLC. In addition, in the assay on 786-0 renal, the growth was 100%.
`Cn1c2c(cc(S(=O)(=O)c3ccccc3)c1=O)CCc1c-2cnn1-c1cccc(Cl)c1`: the growth in the assay on NCI-H226 lung is 84.6%; with HOP-62 NSCLC it was 94.7%; with NCI-H460 lung, 101%; in the assay on HOP-92 NSCLC, 44.8%; in the assay with NCI-H522 lung it was -81.2% (active); with A549/ATCC NSCLC, 85.6%. In addition, the growth in the assay on 786-0 renal was 92.1%; with COLO 205 colon, 97.9%.
`CCCCCCCCCCCCSC1=CC(=O)C=CC1=O`: the growth in the assay with NCI-H226 lung is 91.5%; in the assay on HOP-62 NSCLC, 82.2%; in the assay on NCI-H460 lung, 105%; in the assay on HOP-92 NSCLC it was 24.3%; with NCI-H522 lung, -81.2% (active); in the assay on A549/ATCC NSCLC, 92.3%. The growth in the assay with 786-0 renal is 98.7%; in the assay with COLO 205 colon it was 107%.
Turning to `O=C1CCC(N2C(=O)c3cccc(NCCOCCOCCNC(=O)c4cc5c(o4)C(=O)c4ccccc4C5=O)c3C2=O)C(=O)N1` (stereo unspecified), the growth with NCI-H322M lung was -76.6% (active); in the assay on HOP-62 NSCLC it was -58.2% (active); in the assay with NCI-H460 lung, -81.3% (active); in the assay with HOP-92 NSCLC it was 60.4%; with NCI-H522 lung, -55% (active); in the assay with A549/ATCC NSCLC, -30.2% (active). In the assay with 786-0 renal, the growth was 17.8%.
For the compound `COc1ccc(-c2c3c(N)c4c(nc3nc3c2c(C)nn3-c2ccccc2)CCCC4)cc1`, the growth is 86.9% in the assay on NCI-H226 lung; 89.3% in the assay on HOP-62 NSCLC; 73.8% with NCI-H460 lung; 28.9% in the assay with HOP-92 NSCLC; 60.6% in the assay on NCI-H522 lung; 76.6% in the assay on A549/ATCC NSCLC. The results for the growth in the assay on 786-0 renal and with COLO 205 colon were 70.8% and 73.4%, respectively.
As to `COc1ccc(C(=O)C2=CC(=O)C(=O)C2)cc1OC`, the growth with NCI-H226 lung was 103%; in the assay with HOP-62 NSCLC it was 94.1%; with NCI-H460 lung it was 103%; with HOP-92 NSCLC, 95.9%; with NCI-H522 lung it was 86.6%; in the assay on A549/ATCC NSCLC, 106%. Moreover, the growth with 786-0 renal is 101%; with COLO 205 colon, 112%.
Regarding `CSc1ccc(OC(C)=O)cc1C`, the growth was 98.3% in the assay on NCI-H226 lung; 79.4% in the assay on HOP-62 NSCLC; 104% in the assay on NCI-H460 lung; 97.2% in the assay with HOP-92 NSCLC; 105% with NCI-H522 lung; 101% in the assay with A549/ATCC NSCLC. Besides, the results for the growth in the assay on 786-0 renal and in the assay with COLO 205 colon were 98.1% and 104%, respectively.
On to `C(=C\c1ccccc1)/CN1CCN(C(c2ccccc2)c2ccccc2)CC1`, for which the growth is 86.3% with NCI-H226 lung; 99.6% in the assay on HOP-62 NSCLC; 96.5% in the assay on NCI-H460 lung; 62.5% with HOP-92 NSCLC; 93.5% with NCI-H522 lung; 88.7% in the assay on A549/ATCC NSCLC. In addition, the growth with 786-0 renal is 95.3%; in the assay on COLO 205 colon it was 101%.
On to `FC(F)(F)c1cc(CNc2ncc(Br)c(Cl)n2)cc(C(F)(F)F)c1`, for which the growth with NCI-H226 lung is 90.3%; in the assay with HOP-62 NSCLC it was 90.2%; in the assay on NCI-H460 lung it was 107%; with HOP-92 NSCLC, 84.3%; with NCI-H522 lung, 74.2%; in the assay on A549/ATCC NSCLC it was 101%. In addition, the growth is 90.4% in the assay with 786-0 renal and 98.4% with COLO 205 colon.
On to `C=C1CC[C@@H]2[C@@](C)(CCC[C@]2(C)C(=O)O)[C@@H]1CC[C@H](CO)CCO`, for which the growth in the assay with NCI-H322M lung is 101%; in the assay with HOP-62 NSCLC, 100%; in the assay on NCI-H460 lung, 113%; in the assay on HOP-92 NSCLC it was 90%; with NCI-H522 lung, 85.6%; in the assay on A549/ATCC NSCLC, 102%. Also, the growth in the assay on 786-0 renal is 99.3%.
In the case of `O=C1/C(=C/c2ccccc2F)CNC/C1=C\c1ccccc1F`, the growth in the assay with NCI-H322M lung was 14.8%; with HOP-62 NSCLC it was -63.6% (active); in the assay on NCI-H460 lung, -29.7% (active); in the assay on HOP-92 NSCLC, 16.6%; in the assay with NCI-H522 lung, -61.1% (active); with A549/ATCC NSCLC, -11.1% (active). Also, in the assay with 786-0 renal, the growth was -92.8% (active).
`O=C(Nc1ccc(Cl)c(Cl)c1)NC(CO)(CO)CO`: the growth with NCI-H226 lung was 97.5%; with HOP-62 NSCLC, 88.1%; with NCI-H460 lung, 103%; in the assay on HOP-92 NSCLC, 79.9%; in the assay on NCI-H522 lung it was 88.7%; in the assay with A549/ATCC NSCLC it was 97.4%. Further, the growth with 786-0 renal is 92.3%; in the assay on COLO 205 colon it was 106%.
As for `Cc1nc2cc(Nc3nc(Nc4ccc(F)cc4)nc(N4CCN(C)CC4)n3)ccc2n1Cc1ccccc1`, the growth was 65% with NCI-H226 lung; 58.2% in the assay with HOP-62 NSCLC; 2.5% (active) in the assay on HOP-92 NSCLC; -55.1% (active) with NCI-H522 lung; 7.21% (active) in the assay with A549/ATCC NSCLC; -83.1% (active) in the assay with 786-0 renal. Further, the growth with COLO 205 colon was -55.5% (active).
For the compound `CSc1nnc(-c2sc3nnc(-c4ccccc4)c(-c4ccccc4)c3c2O)o1`, the growth in the assay with NCI-H226 lung is 87.7%; in the assay with HOP-62 NSCLC, 71.1%; in the assay with NCI-H460 lung, 56.7%; in the assay on NCI-H522 lung, 96.6%; with A549/ATCC NSCLC it was 80.5%; in the assay on 786-0 renal, 88.7%. In addition, the growth in the assay with COLO 205 colon is 110%.

Values taken from PubChem BioAssay (NCI).
